In PubChem BioAssay (NCI) one finds growth data, which are given here for 9 compounds.

Test systems include HCT-15 colon; HT29 colon; SNB-19 CNS; U251 CNS; PC-3 prostate; SK-MEL-5 melanoma; UACC-62 melanoma; LOX IMVI melanoma; SK-MEL-28 melanoma; SK-MEL-2 melanoma; EKVX NSCLC; SN12C renal; UO-31 renal; ACHN renal; CAKI-1 renal; A498 renal; CCRF-CEM leukemia; MOLT-4 leukemia; TK-10 renal.
Common to all, as to experiment: NCI-60 one-dose screen, 48 h (100 = growth as untreated, 0 = no growth, -100 = all killed)
Holding throughout (settings): 10 µM unless noted

Structures are written as SMILES. About 83,000 compounds went through this panel and 20% of them were active in at least one assay; those are over-represented in the sample as a whole.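 Cells were grown in 96-well plates and exposed to the test compound at a single concentration for 48 hours; results are reported as percent growth, with values below 10 considered active.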 Unmarked numbers belong to inactive results. Calls of active or inactive are those of the source.

`CC(=O)Oc1csc(N(C(C)=O)c2cccc(C(F)(F)F)c2)n1`: the growth in the experiment on HCT-15 colon is 94.4%; in the experiment on HT29 colon, 102%; in the experiment with SNB-19 CNS, 97.8%; in the experiment with U251 CNS it was 88.3%; with PC-3 prostate, 85.6%; in the experiment with SK-MEL-5 melanoma, 92.1%. In addition, the growth is 89.2% with UACC-62 melanoma; 92.3% with LOX IMVI melanoma; 103% with SK-MEL-28 melanoma; 96.7% with SK-MEL-2 melanoma; 46.1% with EKVX NSCLC; 89.6% in the experiment on SN12C renal. The growth is 91% in the experiment on UO-31 renal; 102% with ACHN renal; 98.4% in the experiment on CAKI-1 renal; 85.2% with A498 renal; 60.9% in the experiment on CCRF-CEM leukemia; 104% in the experiment with MOLT-4 leukemia.
For the compound `CCOC(=O)c1c(NS(=O)(=O)c2ccc(C)cc2)sc2c1CCC1(C2)OCCO1`, the growth is 98.3% with HCT-15 colon; 104% in the experiment on HT29 colon; 98.7% with SNB-19 CNS; 99.1% with U251 CNS; 87.1% in the experiment on PC-3 prostate; 95.2% in the experiment on SK-MEL-5 melanoma. Further, the growth in the experiment on UACC-62 melanoma was 78.2%; in the experiment on LOX IMVI melanoma it was 98.9%; in the experiment with SK-MEL-28 melanoma, 101%; in the experiment with SK-MEL-2 melanoma, 90.3%; in the experiment on EKVX NSCLC, 94.6%; in the experiment on SN12C renal, 95.1%. Further, the growth was 82.6% with UO-31 renal; 85.1% in the experiment with CAKI-1 renal; 98% in the experiment on A498 renal; 96.2% in the experiment with CCRF-CEM leukemia; 85.8% in the experiment with MOLT-4 leukemia.
Consider `Cc1ccc(-c2csc(NC(=O)CCCCl)n2)cc1`, for which the growth in the experiment on HCT-15 colon was 95.1%; in the experiment on HT29 colon it was 93.9%; in the experiment with SNB-19 CNS, 86.5%; in the experiment on U251 CNS, 95.4%; with PC-3 prostate, 95.4%; in the experiment with SK-MEL-5 melanoma, 93.9%. Moreover, the growth with UACC-62 melanoma is 88.6%; with LOX IMVI melanoma, 98.3%; in the experiment with SK-MEL-28 melanoma, 107%; in the experiment with SK-MEL-2 melanoma it was 92.2%; in the experiment on SN12C renal, 89.2%; in the experiment on UO-31 renal, 74.5%. For the same compound, the growth is 98.8% in the experiment with TK-10 renal; 99.2% in the experiment on ACHN renal; 91.6% with CAKI-1 renal; 82.3% with A498 renal; 96.3% in the experiment on CCRF-CEM leukemia; 79.1% in the experiment with MOLT-4 leukemia.
`Nc1cc2c(cc1C(=O)c1cccc(F)c1)OCCO2`: the growth with HCT-15 colon was 93.9%; in the experiment with HT29 colon it was 100%; in the experiment with SNB-19 CNS it was 97.1%; in the experiment with U251 CNS it was 94%; in the experiment with PC-3 prostate it was 94.9%; with SK-MEL-5 melanoma, 109%. Also, the growth is 104% in the experiment on UACC-62 melanoma; 95.6% in the experiment with LOX IMVI melanoma; 105% in the experiment on SK-MEL-28 melanoma; 92.5% in the experiment on EKVX NSCLC; 90.1% in the experiment with SN12C renal; 68.8% with UO-31 renal. Besides, the growth in the experiment on TK-10 renal is 94%; in the experiment on ACHN renal it was 105%; in the experiment with CAKI-1 renal, 88.4%.
As for `O=S(=O)(NCCNc1nccc(-c2c(-c3ccc(F)cc3)nc3sccn23)n1)c1ccc(F)cc1`, the growth with HCT-15 colon is 59%; in the experiment with HT29 colon, 52.1%; with SNB-19 CNS, 88.5%; in the experiment on U251 CNS, 79.8%; in the experiment with PC-3 prostate it was 75.3%; with SK-MEL-5 melanoma, 70.8%. For the same compound, the growth in the experiment with UACC-62 melanoma is 71.6%; in the experiment with LOX IMVI melanoma, 58.3%; in the experiment on SK-MEL-28 melanoma it was 87.6%; in the experiment on SK-MEL-2 melanoma, 76.3%; in the experiment on SN12C renal it was 73%; in the experiment on UO-31 renal it was 42.7%. For the same compound, the growth in the experiment on TK-10 renal was 114%; with ACHN renal it was 52.5%; in the experiment with CAKI-1 renal, 62.7%; in the experiment with A498 renal, 96.8%; in the experiment with CCRF-CEM leukemia, 64.3%; in the experiment on MOLT-4 leukemia, 73.9%.
With `Cc1ccc(S(=O)(=O)NCCNc2nccc(-c3c(-c4cccc(N)c4)nc4sccn34)n2)cc1`, the growth was 92.1% with HCT-15 colon; 91.7% with HT29 colon; 104% in the experiment on SNB-19 CNS; 101% in the experiment with U251 CNS; 84.5% with PC-3 prostate; 84.6% in the experiment with SK-MEL-5 melanoma. Also, the growth in the experiment with UACC-62 melanoma is 79.4%; with LOX IMVI melanoma, 95%; in the experiment with SK-MEL-2 melanoma, 109%; with EKVX NSCLC, 83.5%; in the experiment on SN12C renal, 81%; with UO-31 renal it was 70.9%. The growth with TK-10 renal was 116%; in the experiment with ACHN renal it was 86.4%; in the experiment on CAKI-1 renal, 81.8%; in the experiment on A498 renal it was 92.4%; in the experiment on CCRF-CEM leukemia, 95.8%; in the experiment with MOLT-4 leukemia it was 88%.
On to `COc1ccc(C(=O)N2NC(=O)/C(=C/c3ccc(F)cc3)N=C2c2ccccc2)cc1`, for which the growth with HCT-15 colon was 73%; in the experiment on HT29 colon it was 94.6%; with SNB-19 CNS, 83.7%; with U251 CNS, 56.4%; with PC-3 prostate it was 89.1%; in the experiment on SK-MEL-5 melanoma it was 96.1%. Moreover, the growth with UACC-62 melanoma was 77.4%; with LOX IMVI melanoma it was 91.7%; in the experiment with SK-MEL-28 melanoma, 102%; in the experiment with EKVX NSCLC it was 88.4%; with SN12C renal it was 84.7%; in the experiment on UO-31 renal, 91.7%. In addition, the growth in the experiment on TK-10 renal was 96.4%; with CAKI-1 renal, 86.1%; with A498 renal it was 69.2%; in the experiment on MOLT-4 leukemia, 42.4%.
For `COc1ccc(C(=O)N2NC(=O)/C(=C/c3cn(-c4ccccc4)nc3-c3ccccc3)N=C2c2ccccc2)cc1`, the growth is 98.2% in the experiment with HCT-15 colon; 99% in the experiment on HT29 colon; 88.6% in the experiment with SNB-19 CNS; 91.2% with U251 CNS; 95.3% in the experiment with PC-3 prostate; 105% with SK-MEL-5 melanoma. For the same compound, the growth in the experiment on UACC-62 melanoma was 93%; in the experiment on LOX IMVI melanoma, 99.2%; with SK-MEL-28 melanoma, 105%; in the experiment with EKVX NSCLC it was 96.1%; in the experiment with SN12C renal, 95%; in the experiment on UO-31 renal, 93.7%. In addition, the growth in the experiment on TK-10 renal is 103%; with ACHN renal it was 106%; in the experiment on CAKI-1 renal, 95.6%; in the experiment on A498 renal, 77.6%; in the experiment on MOLT-4 leukemia it was 85%.
As to `O=C(O)c1cn(C2CC2)c2cc(N3CCN(C(=O)/C=C/c4ccc(Cl)cc4)CC3)c(F)cc2c1=O`, the growth was 51.6% in the experiment on HCT-15 colon; 82.1% in the experiment on HT29 colon; 82.8% in the experiment with SNB-19 CNS; 77.7% in the experiment with U251 CNS; 72.6% with PC-3 prostate; 64.8% in the experiment with SK-MEL-5 melanoma. Moreover, the growth was 61.7% in the experiment with UACC-62 melanoma; 22% in the experiment on LOX IMVI melanoma; 98.8% with SK-MEL-2 melanoma; 80.4% with EKVX NSCLC; 70.5% in the experiment on SN12C renal; -62.8% (active) with UO-31 renal. Also, the growth with TK-10 renal is 105%; with ACHN renal, 76.7%; in the experiment with CAKI-1 renal, 73.8%; in the experiment on A498 renal, 29%; with CCRF-CEM leukemia, 64.8%; in the experiment on MOLT-4 leukemia it was 57.8%.
